Each structure is given as a SMILES string. Where “and” joins values, the source holds several entries; their conditions need not be identical. Equal values may be shown once. Results filed as inconclusive are left out. Calls of active or inactive are those of the source. Rule for the calls: active = hit-call score of the fitted dose curve at least 0.9, where 1 is the maximum; inconclusive = response in the unintended direction; inactive = score below 0.9.

PGR (gene 5241), sequence (P06401 whole entry, looked up): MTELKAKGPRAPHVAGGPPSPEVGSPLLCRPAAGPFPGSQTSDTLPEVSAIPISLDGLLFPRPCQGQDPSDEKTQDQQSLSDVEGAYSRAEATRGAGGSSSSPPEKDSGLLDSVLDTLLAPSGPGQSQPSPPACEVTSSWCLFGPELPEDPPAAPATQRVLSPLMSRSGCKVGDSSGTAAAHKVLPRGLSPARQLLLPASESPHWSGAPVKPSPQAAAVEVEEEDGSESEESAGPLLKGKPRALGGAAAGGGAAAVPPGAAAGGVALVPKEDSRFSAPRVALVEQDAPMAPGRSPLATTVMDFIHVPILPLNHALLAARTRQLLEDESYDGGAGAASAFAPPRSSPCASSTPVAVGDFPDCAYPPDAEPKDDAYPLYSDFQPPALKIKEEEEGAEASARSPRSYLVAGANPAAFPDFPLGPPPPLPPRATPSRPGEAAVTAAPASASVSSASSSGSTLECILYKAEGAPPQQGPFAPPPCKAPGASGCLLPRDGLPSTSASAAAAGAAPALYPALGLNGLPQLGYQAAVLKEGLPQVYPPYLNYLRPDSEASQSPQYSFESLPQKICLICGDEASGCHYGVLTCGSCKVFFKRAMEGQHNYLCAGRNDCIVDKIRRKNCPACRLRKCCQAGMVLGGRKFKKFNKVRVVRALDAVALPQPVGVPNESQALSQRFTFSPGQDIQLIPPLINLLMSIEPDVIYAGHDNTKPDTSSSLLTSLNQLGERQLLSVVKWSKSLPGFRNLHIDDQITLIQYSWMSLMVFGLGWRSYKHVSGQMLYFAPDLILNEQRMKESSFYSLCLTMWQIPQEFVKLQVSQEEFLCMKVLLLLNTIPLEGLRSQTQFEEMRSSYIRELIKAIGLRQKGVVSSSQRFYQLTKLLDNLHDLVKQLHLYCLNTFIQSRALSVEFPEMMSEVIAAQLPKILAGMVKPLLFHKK
human Thyroid Receptor Alpha (TRa), THRA (gene 7067), sequence (P10827 whole entry, looked up): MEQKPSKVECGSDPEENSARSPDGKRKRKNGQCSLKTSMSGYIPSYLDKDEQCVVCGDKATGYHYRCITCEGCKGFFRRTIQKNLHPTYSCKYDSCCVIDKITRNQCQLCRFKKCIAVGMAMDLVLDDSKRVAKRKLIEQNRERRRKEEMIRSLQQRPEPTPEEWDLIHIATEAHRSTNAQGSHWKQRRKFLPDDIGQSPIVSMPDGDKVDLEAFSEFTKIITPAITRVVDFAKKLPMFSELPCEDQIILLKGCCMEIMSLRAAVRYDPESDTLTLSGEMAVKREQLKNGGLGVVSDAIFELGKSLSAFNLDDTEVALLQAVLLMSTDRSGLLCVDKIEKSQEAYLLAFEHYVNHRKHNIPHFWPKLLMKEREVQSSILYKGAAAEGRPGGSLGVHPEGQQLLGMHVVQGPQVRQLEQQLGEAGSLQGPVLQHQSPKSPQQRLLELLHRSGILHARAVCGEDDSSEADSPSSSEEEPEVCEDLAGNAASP
guinea pig Sigma Receptor, Non-selective Binding, SIGMAR1 (gene 100135589), sequence (Q60492 whole entry, looked up): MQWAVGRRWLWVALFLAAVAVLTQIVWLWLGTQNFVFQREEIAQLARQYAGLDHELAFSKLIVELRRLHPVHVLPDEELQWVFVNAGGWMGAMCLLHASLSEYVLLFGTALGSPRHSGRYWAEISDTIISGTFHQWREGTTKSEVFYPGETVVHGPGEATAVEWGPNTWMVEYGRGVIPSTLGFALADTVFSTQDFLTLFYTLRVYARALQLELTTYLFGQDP
Glucocorticoid receptor (Homo sapiens), sequence (P04150 whole entry, looked up): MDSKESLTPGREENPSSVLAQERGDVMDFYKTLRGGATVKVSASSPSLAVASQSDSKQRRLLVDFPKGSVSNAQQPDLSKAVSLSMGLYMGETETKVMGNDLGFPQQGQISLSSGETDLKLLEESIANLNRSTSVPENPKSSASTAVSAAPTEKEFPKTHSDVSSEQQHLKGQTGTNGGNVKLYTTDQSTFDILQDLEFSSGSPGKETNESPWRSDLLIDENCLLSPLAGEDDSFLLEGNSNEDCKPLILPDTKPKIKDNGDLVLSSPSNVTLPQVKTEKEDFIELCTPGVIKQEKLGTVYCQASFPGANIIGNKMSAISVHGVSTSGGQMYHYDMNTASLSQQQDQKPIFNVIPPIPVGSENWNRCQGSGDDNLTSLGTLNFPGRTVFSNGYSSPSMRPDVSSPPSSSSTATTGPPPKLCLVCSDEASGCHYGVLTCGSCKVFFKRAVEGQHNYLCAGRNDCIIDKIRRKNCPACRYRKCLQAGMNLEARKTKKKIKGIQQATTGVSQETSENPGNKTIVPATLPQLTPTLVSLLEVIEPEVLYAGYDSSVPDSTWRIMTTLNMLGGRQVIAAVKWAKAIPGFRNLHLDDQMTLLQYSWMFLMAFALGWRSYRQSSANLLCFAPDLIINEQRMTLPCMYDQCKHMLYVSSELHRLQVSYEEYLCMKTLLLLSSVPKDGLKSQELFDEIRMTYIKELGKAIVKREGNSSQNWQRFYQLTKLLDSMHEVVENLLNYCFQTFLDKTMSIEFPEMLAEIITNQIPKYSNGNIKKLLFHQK
Nuclear receptor subfamily 1 group I member 2 (Homo sapiens), sequence (O75469 whole entry, looked up): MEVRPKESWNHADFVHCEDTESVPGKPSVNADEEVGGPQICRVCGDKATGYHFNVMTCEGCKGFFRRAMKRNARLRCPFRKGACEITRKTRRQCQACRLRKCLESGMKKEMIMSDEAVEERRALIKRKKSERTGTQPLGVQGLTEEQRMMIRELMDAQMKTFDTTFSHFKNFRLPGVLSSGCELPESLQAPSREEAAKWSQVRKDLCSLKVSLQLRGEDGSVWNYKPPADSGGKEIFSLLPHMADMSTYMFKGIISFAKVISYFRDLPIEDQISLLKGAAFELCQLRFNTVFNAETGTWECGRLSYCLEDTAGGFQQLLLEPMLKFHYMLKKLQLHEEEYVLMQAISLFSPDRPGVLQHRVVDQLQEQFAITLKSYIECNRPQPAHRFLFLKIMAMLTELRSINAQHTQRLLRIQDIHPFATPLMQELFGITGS

The target of one assay is human Peroxisome Proliferator-activated Receptor alpha (PPARa), PPARA (gene 5465) (UniProt Q07869). In words: NVS_NR_hPPARa: NovaScreen (NVS) Nuclear Receptor Binding Assay for human Peroxisome Proliferator-activated Receptor alpha (PPARa) (AID 2283359).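 Note: activity means loss of TR-FRET signal versus DMSO baseline.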 The method in brief: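 One-hour incubation, cell-free extracted protein, TR-FRET binding readout; signal loss vs DMSO scored. Screen: 25 uM duplicates, confirmatory dose series for actives.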
human Peroxisome Proliferator-activated Receptor alpha (PPARa), PPARA (gene 5465), sequence (Q07869 whole entry, looked up): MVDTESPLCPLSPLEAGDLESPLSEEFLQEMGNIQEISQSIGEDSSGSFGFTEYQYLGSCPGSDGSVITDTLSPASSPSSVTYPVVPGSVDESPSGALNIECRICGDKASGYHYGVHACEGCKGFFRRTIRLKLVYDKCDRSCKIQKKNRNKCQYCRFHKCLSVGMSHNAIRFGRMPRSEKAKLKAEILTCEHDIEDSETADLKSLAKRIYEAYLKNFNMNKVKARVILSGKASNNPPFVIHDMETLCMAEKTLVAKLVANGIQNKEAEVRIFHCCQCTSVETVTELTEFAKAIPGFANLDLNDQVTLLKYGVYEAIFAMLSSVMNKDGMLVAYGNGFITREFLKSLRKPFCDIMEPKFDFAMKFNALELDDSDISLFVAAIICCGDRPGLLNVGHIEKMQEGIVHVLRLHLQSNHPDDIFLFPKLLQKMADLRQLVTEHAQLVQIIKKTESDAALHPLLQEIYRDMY
Regarding `CCCCc1ccc2ccccc2c1S(=O)(=O)O`, the outcome was inactive.
As to `NC(=NCCCCCCN=C(N)/N=C(\N)Nc1ccc(Cl)cc1)/N=C(\N)Nc1ccc(Cl)cc1`, the concentration at half-maximal activity (AC50) was 0.178 µM (active).
`CCCCC(CC)C(=O)O` (stereo unspecified): the result was inactive.
Turning to `NCCN`, the compound was classed as inactive.
As to `CCCCCCCCCCCC`, the AC50 is 7.45 µM (active).

In the next assay the target is PGR (gene 5241) (UniProt P06401). In words: NVS_NR_hPR: NovaScreen (NVS) Nuclear Receptor Binding Assay for human Progestron Receptor (PR) (AID 2283360).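 Note: active means loss of bound radioligand signal versus DMSO baseline.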 The method in brief:
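Cell-free radioligand binding using receptor protein extracted from T47D cells, read by scintillation counting 18 hours after dosing. Loss of signal relative to DMSO baseline indicates displacement; primary screen single concentration 25 uM in duplicate, actives followed in concentration series.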
As for `CN(Cc1cnc2nc(N)nc(N)c2n1)c1ccc(C(=O)N[C@@H](CCC(=O)O)C(=O)O)cc1`, the compound was called inactive.
Regarding `C[C@]12CC[C@@H]3c4ccc(O)cc4CC[C@H]3[C@@H]1C[C@@H](O)[C@@H]2O`, the AC50 is 35.4 µM (active).
With `c1cc[nH]c1`, the outcome was inactive.
As for `CCCCCCCCCCCCCCC`, the result was inactive.
As to `Clc1ccc(Nc2nnc(Cc3ccncc3)c3ccccc23)cc1`, the call was inactive.

Another assay addresses human Thyroid Receptor Alpha (TRa), THRA (gene 7067) (UniProt P10827). In words: NVS_NR_hTRa_Antagonist: NovaScreen (NVS) Nuclear Receptor Binding Assay for human Thyroid Receptor Alpha Antagonism (TRa) (AID 2283362).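 Note: activity is loss of signal relative to DMSO baseline.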 In short, it runs like this: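 AlphaLISA chemiluminescent immunoassay readout, taken 1 h post-dosing in a cell-free system with extracted protein. Activity was scored as signal loss against DMSO negative control, from duplicate single-concentration (25 uM) testing followed by concentration-response follow-up.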
Turning to `CCCCC=O`, the outcome was inactive.
`Cc1cc(C(=C2C=CC(=Nc3ccc(S(=O)(=O)O)cc3)C=C2)c2ccc(Nc3ccc(S(=O)(=O)O)cc3)cc2)cc(S(=O)(=O)O)c1N`: the result was inactive.
In the case of `O=C(O)c1cccc(C(=O)O)n1`, the half-maximal activity concentration (AC50) is 28.1 µM (active).
For the compound `Cc1[nH]nc2c1N=C(c1ccccc1Cl)c1cc([N+](=O)[O-])ccc1N2`, the compound was classed as inactive.
Consider `c1cnc2c(c1)ccc1cccnc12`, for which the AC50 was 0.241 µM (active).

A further assay has as its target Glucocorticoid receptor (Homo sapiens) (UniProt P04150). In words: NVS_NR_hGR: NovaScreen (NVS) Nuclear Receptor Binding Assay for human Glucocorticoid Receptor (GR) (AID 2283363).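 For AC50: activity is loss of specific radioligand binding signal relative to DMSO.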 The method in brief: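 Single-readout cell-free binding: radioligand plus extracted receptor, 16-hour dosing, filter radiodetection; 25 uM duplicate primary, concentration series secondary.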
As for `C=CC(=C)CC/C=C(\C)CCC=C(C)C`, the compound was called inactive.
On to `Cc1cc(C(=C2C=CC(=Nc3ccc(S(=O)(=O)O)cc3)C=C2)c2ccc(Nc3ccc(S(=O)(=O)O)cc3)cc2)cc(S(=O)(=O)O)c1N`, for which the AC50 was 1.32 µM (active).
Regarding `C[C@]12CC[C@@H]3c4ccc(O)cc4CC[C@H]3[C@@H]1C[C@@H](O)[C@@H]2O`, the outcome was inactive.
As to `CC1=NN(c2ccccc2)C(=O)C1`, the AC50 is 45.7 µM (active).
With `CCCCc1ccc2ccccc2c1S(=O)(=O)O`, the half-maximal activity concentration (AC50) is 7.95 µM (active).
Still for that read-out and setting: to `NC(=NCCCCCCN=C(N)/N=C(\N)Nc1ccc(Cl)cc1)/N=C(\N)Nc1ccc(Cl)cc1` belongs 3.08 µM (active).
For `CCCCCCCCCCCC`, the concentration at half-maximal activity (AC50) was 0.703 µM (active).
As for `CCCCCCCCCCCCOC(=O)c1cc(O)c(O)c(O)c1`, the concentration at half-maximal activity (AC50) is 12.7 µM (active).
In the case of `CCC(=O)O`, the AC50 is 0.202 µM (active).

Another assay deals with Nuclear receptor subfamily 1 group I member 2 (Homo sapiens) (UniProt O75469). In words: NVS_NR_hPXR: NovaScreen (NVS) Nuclear Receptor Binding Assay for human Pregnane X Receptor (PXR) (AID 2283365).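 Note: a drop in FRET signal versus DMSO baseline means the compound binds.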 The method in brief:
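TR-FRET signal read at 2 h in a cell-free human PXR binding format. DMSO served as negative control and baseline; activity scored as signal loss. Single-concentration duplicate screen (25 uM), then concentration-response follow-up.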
As to `Cc1cc(C(=C2C=CC(=Nc3ccc(S(=O)(=O)O)cc3)C=C2)c2ccc(Nc3ccc(S(=O)(=O)O)cc3)cc2)cc(S(=O)(=O)O)c1N`, the half-maximal activity concentration (AC50) is 0.574 µM (active).
Turning to `O=C1NS(=O)(=O)c2ccccc21`, the compound was classed as inactive.
With `CCCCc1ccc2ccccc2c1S(=O)(=O)O`, the AC50 was 4.06 µM (active).
As to `NC(=NCCCCCCN=C(N)/N=C(\N)Nc1ccc(Cl)cc1)/N=C(\N)Nc1ccc(Cl)cc1`, the result was inactive.
For the compound `CCCCCCCCCCCC`, the concentration at half-maximal activity (AC50) was 2.03 µM (active).
In the case of `CCCCCC(C)OC(=O)COc1ccc(Cl)c2cccnc12` (stereo unspecified), the result was inactive.
For the compound `CCCCCCCCCCCC(=O)O`, the call was inactive.
Turning to `Cc1ccc(S(=O)(=O)O)cc1`, the compound was classed as inactive.
As to `CCCCCCCCCC=CCC1CC(=O)OC1=O` (stereo unspecified), the call was inactive.

A further assay deals with rat Androgen Receptor (AR), Ar (gene 24208) (UniProt P15207). In words: NVS_NR_rAR: NovaScreen (NVS) Nuclear Receptor Binding Assay for rat Androgen Receptor (AR) (AID 2283366). The method in brief: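 Actives from a duplicate single-concentration (25 uM) primary run went on to concentration series. Displacement of radioligand was counted by filtration and scintillation, 18 h post-dose, using prostate extracts from testosterone-pretreated rats, with DMSO as baseline.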
rat Androgen Receptor (AR), Ar (gene 24208), sequence (P15207 whole entry, looked up): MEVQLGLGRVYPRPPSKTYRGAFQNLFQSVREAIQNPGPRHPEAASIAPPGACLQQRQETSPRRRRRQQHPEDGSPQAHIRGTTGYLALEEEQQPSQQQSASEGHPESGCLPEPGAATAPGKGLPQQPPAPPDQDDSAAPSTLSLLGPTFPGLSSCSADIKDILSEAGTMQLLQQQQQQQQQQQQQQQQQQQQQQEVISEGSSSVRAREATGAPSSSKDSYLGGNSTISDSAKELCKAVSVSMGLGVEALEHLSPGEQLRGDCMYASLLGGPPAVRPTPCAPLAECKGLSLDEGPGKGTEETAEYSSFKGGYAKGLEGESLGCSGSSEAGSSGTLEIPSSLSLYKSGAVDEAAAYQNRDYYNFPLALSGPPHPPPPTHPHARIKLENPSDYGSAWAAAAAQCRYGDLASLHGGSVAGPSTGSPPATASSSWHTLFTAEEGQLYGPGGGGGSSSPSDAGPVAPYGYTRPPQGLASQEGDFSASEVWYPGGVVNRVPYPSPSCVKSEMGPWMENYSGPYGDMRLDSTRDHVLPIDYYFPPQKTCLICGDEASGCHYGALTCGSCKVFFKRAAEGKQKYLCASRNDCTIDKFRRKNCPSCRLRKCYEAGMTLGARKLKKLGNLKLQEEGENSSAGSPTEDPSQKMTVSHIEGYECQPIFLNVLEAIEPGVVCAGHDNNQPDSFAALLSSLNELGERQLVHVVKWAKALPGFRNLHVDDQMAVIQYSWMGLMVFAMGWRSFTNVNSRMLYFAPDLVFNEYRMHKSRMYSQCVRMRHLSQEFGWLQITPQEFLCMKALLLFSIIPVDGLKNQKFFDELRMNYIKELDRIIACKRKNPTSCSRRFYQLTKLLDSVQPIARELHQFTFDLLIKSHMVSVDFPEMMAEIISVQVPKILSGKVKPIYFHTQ
On to `CN(Cc1cnc2nc(N)nc(N)c2n1)c1ccc(C(=O)N[C@@H](CCC(=O)O)C(=O)O)cc1`, for which the compound was called inactive.
Take `Cc1cc(C(=C2C=CC(=Nc3ccc(S(=O)(=O)O)cc3)C=C2)c2ccc(Nc3ccc(S(=O)(=O)O)cc3)cc2)cc(S(=O)(=O)O)c1N`: the concentration at half-maximal activity (AC50) was 1.22 µM (active).
Regarding `NC(=NCCCCCCN=C(N)/N=C(\N)Nc1ccc(Cl)cc1)/N=C(\N)Nc1ccc(Cl)cc1`, the AC50 is 15.4 µM (active).
In the case of `CC(C)(c1ccc(Oc2ccc(N)cc2)cc1)c1ccc(Oc2ccc(N)cc2)cc1`, the compound was classed as inactive.

Another assay addresses guinea pig Sigma Receptor, Non-selective Binding, SIGMAR1 (gene 100135589) (UniProt Q60492). In words: NVS_OR_gSIGMA_NonSelective: NovaScreen (NVS) Nuclear Receptor Binding Assay for guinea pig Sigma Receptor, Non-selective Binding (AID 2283367). In short, it runs like this:
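Test chemicals were screened in duplicate at 25 uM, then in concentration series if active, against radioligand binding to guinea pig brain membranes; filtration and scintillation counting at 1 h measured remaining bound ligand.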
In the case of `NC(=NCCCCCCN=C(N)/N=C(\N)Nc1ccc(Cl)cc1)/N=C(\N)Nc1ccc(Cl)cc1`, the concentration at half-maximal activity (AC50) was 23.1 µM (active).
As to `CN(C)c1ccc(C(=C2C=CC(=[N+](C)C)C=C2)c2ccccc2)cc1`, the AC50 is 9.34 µM (active) and 12.5 µM (active).
Consider `CC[N+](CC)(CC)Cc1ccccc1`, for which the AC50 was 15.5 µM (active).
Turning to `CCCCCCCCCCCCCCCCCC[N+](C)(C)Cc1ccccc1`, the concentration at half-maximal activity (AC50) was 2.32 µM (active).
In the case of `CCN(CC)CC`, the call was inactive.

For the next assay, the system named is guinea pig Dopamine Transporter (DAT), gene 100714898. In words: NVS_TR_gDAT: NovaScreen (NVS) Transporter Assay for guinea pig Dopamine Transporter (DAT) (AID 2283369).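 Note: active compounds lower bound radioligand signal relative to DMSO.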 In short, it runs like this:
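Cell-free striatal membrane prep (guinea pig), 2 h exposure, filtration + scintillation readout of radioligand binding. Single-point 25 uM duplicate; actives rerun singleton, top conc 50 uM.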
On to `COC1=CC(=O)C[C@@H](C)[C@]12Oc1c(Cl)c(OC)cc(OC)c1C2=O`, for which the half-maximal activity concentration (AC50) is 3.8 µM (active).
On to `CN(Cc1cnc2nc(N)nc(N)c2n1)c1ccc(C(=O)N[C@@H](CCC(=O)O)C(=O)O)cc1`, for which the call was inactive.
On the same count and under the same terms, to `CCC(C)c1ccccc1O` (stereo unspecified) belongs “inactive”.
As to `C[C@]12CC[C@@H]3c4ccc(O)cc4CC[C@H]3[C@@H]1C[C@@H](O)[C@@H]2O`, the half-maximal activity concentration (AC50) was 3.04 µM (active).
For `CN(C)CCOC(c1ccccc1)c1ccccc1`, the concentration at half-maximal activity (AC50) is 6.23 µM (active).
As to `CCCCc1oc2ccccc2c1C(=O)c1cc(I)c(OCCN(CC)CC)c(I)c1`, the concentration at half-maximal activity (AC50) was 17.8 µM (active).
Regarding `O=C(CCCN1CCC(O)(c2ccc(Cl)cc2)CC1)c1ccc(F)cc1`, the half-maximal activity concentration (AC50) was 0.923 µM (active).
`NC(=NCCCCCCN=C(N)/N=C(\N)Nc1ccc(Cl)cc1)/N=C(\N)Nc1ccc(Cl)cc1`: the AC50 was 0.868 µM (active).
For the compound `O=C(c1ccccc1)c1ccccc1`, the outcome was inactive.
For the compound `CN(C)c1ccc(C(=C2C=CC(=[N+](C)C)C=C2)c2ccccc2)cc1`, the concentration at half-maximal activity (AC50) was 4.17 µM (active) and 3.93 µM (active).
On the same count and under the same terms, the figure for `CCCCCc1ccc(O)cc1` is 10.5 µM (active); for `N=C(N)c1ccc(OCCCCCOc2ccc(C(=N)N)cc2)cc1` it is 2.07 µM (active).
Regarding `Clc1ccc(Nc2nnc(Cc3ccncc3)c3ccccc23)cc1`, the half-maximal activity concentration (AC50) was 6.66 µM (active).
Consider `CC(C)(C)c1ccc(O)c(O)c1`, for which the concentration at half-maximal activity (AC50) was 45.5 µM (active).

(Values after PubChem BioAssay (EPA / NIEHS).)
